Assay outcomes (PubChem)
Shown is part of a subset that was picked to be rich in hits.
GALC G270D up: raises human GALC G270D mutant activity in cells; P54803; 145M-Twi-hGALC-G270D cells (Twitcher mouse brain line with human GALC G270D), HMU-beta-Gal fluorescence, 48 h; Potency, µM (highest dose often 57.5 µM), most hits filed as activators; 45,000 tested, 0.1% active; AID 1159614; further: nearly all actives have a fitted effect of over 65% in size
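Live 145M-Twi cells (Twitcher mouse brain-derived, GALC-null) stably expressing human GALC-G270D, with a wild-type GALC line, were compound-treated. Residual GALC activity was then read as fluorescence from 0.1 mM final HMU-β-gal at pH 5.2; higher signal means activation.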
NTMT1 inh: inhibitors of human N-terminal methyltransferase NTMT1 | NTMT1 MTase-Glo SAH luminescence, purified enzyme | 59,000 tested, 2.5% active | Q9BV86 | Potency, µM (series often up to 114 µM), hits mostly inhibitors | AID 1645870; further: nearly all actives have a fitted effect of over 65% in size
Target sequence (Q9BV86 whole entry, looked up): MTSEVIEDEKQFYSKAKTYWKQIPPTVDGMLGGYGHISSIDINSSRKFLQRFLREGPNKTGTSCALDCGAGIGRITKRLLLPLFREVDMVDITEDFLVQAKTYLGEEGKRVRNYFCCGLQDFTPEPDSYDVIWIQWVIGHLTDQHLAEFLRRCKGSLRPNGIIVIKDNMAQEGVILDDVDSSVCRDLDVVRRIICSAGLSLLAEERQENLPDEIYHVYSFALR
FH mod: Identification of activators of human fumarate hydratase by quantitative high-throughput screening. 54,000 tested, 0.22% active. Potency, µM (highest dose often 79.9 µM), usual class: inhibitors. FH coupled MDH/diaphorase resazurin fluorescence, 15 min. Fumarate hydratase, mitochondrial (Homo sapiens), P07954. AID 1347055, 2019; further: the screen sought activators but most active calls are inhibition curves; nearly all actives have a fitted effect of over 45% in size
Of the large screens only hits and unclear results are named; the others gave an inactive call; ! = a repeat was not active. The call rests on the fitted dose curve; in most records, active means well fitted curve in the direction sought with a large enough effect; inconclusive means small, poorly fitted or top-dose-only effect, or another doubt; inactive means no such curve, though single readings can be large; an effect the other way counts as inactive or inconclusive.

Cn1cnc(S(=O)(=O)N2CCC(C(=O)N3CCN(c4cccc(C(F)(F)F)c4)CC3)CC2)c1	none
CC(=O)c1c(C)oc2c1cc(NS(=O)(=O)c1c(C)cc(C)cc1C)c1ccccc12	FH mod inconclusive
C[S+](=O)([O-])c1ccc(C(=O)OCC(=O)N2CCNC(=O)C2)cc1[N+](=O)[O-]	none (no result: GALC G270D up, FH mod)
CCOC(=O)c1nnc(N[S+](=O)([O-])c2ccc(NC(=O)Cc3ccc(Cl)c(Cl)c3)cc2)s1	NTMT1 inh 79µM (no result: GALC G270D up, FH mod)
O=C(CN1C(=O)N/C(=C\c2cccn2-c2cccc(C(=O)O)c2)C1=O)Nc1cccc(Cl)c1	NTMT1 inh 79µM (no result: GALC G270D up, FH mod)
Cc1ccc(Nc2nccc(N(C)c3ccc4c(C)n(C)nc4c3)n2)cc1S(N)(=O)=O	NTMT1 inh 16µM!
CCn1cc2nc(SCC(=O)Nc3cccc(Cl)c3C)n(Cc3ccc(Cl)cc3)c(=O)c2n1	NTMT1 inh inconclusive, FH mod inconclusive
CSc1ncc(C(=O)N2CCN(c3cccc(C(F)(F)F)c3)CC2)c(C)n1	none
CCNCc1nc2c(N)nc3ccccc3c2n1CC(C)(C)O	none (no result: GALC G270D up)
CCn1cc2nc(SCc3cccc(Cl)c3)n(Cc3ccc(C)cc3)c(=O)c2n1	FH mod inconclusive
CCOC(=O)c1ccnc(CNCC(=O)N(CC)CCN(C)C)c1	none (no result: GALC G270D up)
Cc1cc(Nc2cccc(C(F)(F)F)c2)ncn1	none
Cc1ccc(C)c(-c2[nH]c3c(c2-c2c(-n4cccc4)n(C)c(=O)[nH]c2=O)c(=O)[nH]c(=O)n3C)c1	NTMT1 inh 89µM
COc1ccccc1NC(=O)C1=C(C)Nc2nc(SCc3ccccc3F)nn2C1c1ccncc1 (stereo unspecified)	NTMT1 inh 89µM
CC(C)(C)c1ccc(-c2nc(SCC(=O)Nc3ccc(Cl)cc3)[nH]c(=O)c2C#N)cc1	NTMT1 inh 20µM, FH mod inconclusive
Cc1c[nH]c2ncnc(N3CCC(CN)(C(=O)Nc4cccc(OC(=O)N(C)C)c4)CC3)c12	none (no result: GALC G270D up)
O=c1oc2c(O)c(O)cc3c(=O)oc4c(O)c(O)cc1c4c23	NTMT1 inh 3.55µM!
COc1cn(-c2ccc(-n3cccn3)cc2F)nc(-c2ccnn2-c2ccccc2)c1=O	none (no result: GALC G270D up)
NC(=O)c1c(OCc2c(F)cc(Br)cc2F)nsc1NC(=O)NCCCCN1CCCC1	NTMT1 inh 30.4µM! (no result: GALC G270D up)
O=[S+]([O-])(Nc1ccccc1)c1ccc(NCc2cccc(C(F)(F)F)c2Cl)cc1	none (no result: GALC G270D up, FH mod)
CC(C)Oc1ccc(CNC(=O)Cn2nc(N3CCN(c4ccccc4)CC3)ccc2=O)cc1	NTMT1 inh 89µM
CCOc1ccc(CCNC(=O)CN(C)C)cc1OCC	none (no result: GALC G270D up, FH mod)
CC(C)(C)c1[nH]cnc1/C=c1\[nH]c(=O)/c(=C/c2ccccc2)[nH]c1=O	none (no result: GALC G270D up, FH mod)
COC(=O)C12C(=O)C(C)=C(O)C1(C)C(C)=CC1C34CCC(OC3=O)C(C)(C)C4CCC12C (stereo unspecified)	none (no result: GALC G270D up)
CN1CCN(C(=O)CN[C@@H]2C[C@H]2c2ccc(OCc3ccccc3)cc2)CC1	none (no result: GALC G270D up)
COc1cc2c(C(=O)N3CCN(c4cccc(C(F)(F)F)c4)CC3)cn(CC(C)C)c(=O)c2cc1OC	none
Cc1cccn2c(=O)c3cc(C(=O)NC(C)c4ccccc4)c(=N)n(CCOCCO)c3nc12 (stereo unspecified)	none
NC(CC1c2ccccc2Oc2ccccc21)(C(=O)O)C1CC1C(=O)O (stereo unspecified)	none (no result: GALC G270D up, FH mod)
NCCc1ccc(O)c(O)c1	GALC G270D up inconclusive, NTMT1 inh 31.6µM!, FH mod inconclusive
CN(C)CCn1cc(S(=O)(=O)c2cccc(F)c2)c2cccnc21	none (no result: GALC G270D up)
c1cn2cc(-c3ccc4cn[nH]c4c3)nc(Nc3ccc(N4CCOCC4)cc3)c2n1	NTMT1 inh 20µM (no result: GALC G270D up)
C=C1CCCC2(C)CC3(OC)OC(=O)C(C)=C3CC12 (stereo unspecified)	none (no result: GALC G270D up)
COc1cc2c(cc1OC)/C(=C/c1ccc(O)cc1)C(=O)N2	NTMT1 inh inconclusive (no result: GALC G270D up)
